Experimental data published in PubChem BioAssay AID504832 (National Center for Advancing Translational Sciences (NCATS), 2011).
The whole screen tested about 310,000 compounds, of which about 18,000 (5.8%) were called active. A call without a number means that no potency is given here. Not shown: some 22% with an inconclusive outcome. The full list was thinned out, with actives kept by preference. Unmarked numbers belong to inactive results. The call rests on the fitted dose curve; in most records, active means well fitted inhibition curve with a large enough effect; inconclusive means small, poorly fitted or top-dose-only effect, or another doubt; inactive means no such curve, though single readings can be large or run the other way.

Assay: Primary qHTS for delayed death inhibitors of the malarial parasite plastid, 48 hour incubation
Conditions: P. falciparum luciferase growth in erythrocytes; series mostly up to 28.7 µM
How it was run: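 Here the parasites carry a stable luciferase gene and grow inside erythrocytes in Albumax-based RPMI medium with compound for one erythrocytic cycle. Activity is scored as loss of luminescent signal.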
Potency means the concentration at half of the fitted maximal effect.

| Structure (SMILES) | Potency | activity change, negative = inhibition |
| --- | --- | --- |
| CCC(=O)Nc1ccccc1C(=O)N1CCN(Cc2ccccc2)CC1 | inactive |  |
| COc1ccc(C(c2nnnn2Cc2cccs2)N2CCN(c3ccccc3)CC2)cc1OC (stereo unspecified) | 14.7 µM (active) |  |
| CCOc1ccccc1OCCCNCc1ccccc1 | inactive |  |
| O=C(NCc1ccco1)c1cccn2c(=O)c3c4c(sc3nc12)CCCC4 | inactive |  |
| COc1ccc(S(=O)(=O)Nc2cc(C)on2)cc1NC(C)=O | inactive |  |
| Cc1ccc2nc(NC(=O)C3CSC4(C)CCC(=O)N34)sc2c1 (stereo unspecified) | inactive |  |
| COc1ccc(S(=O)(=O)n2nc(C)c(S(=O)(=O)N3CCOCC3)c2C)cc1 | inactive |  |
| COc1ccc(C)cc1NC(=O)CSc1ccc(Cl)cc1 | inactive |  |
| CC(C)C(=O)Nc1cccc(NC(=S)NC(=O)C(c2ccccc2)c2ccccc2)c1 | 11.7 µM (active) |  |
| COc1ccc(C)cc1N(C(=O)Cn1nnc(-c2ccc(C)o2)n1)C(C(=O)NC1CCCC1)c1ccncc1 (stereo unspecified) | 5.22 µM (active) |  |
| O=C(N/N=C/c1sc(N2CCCCC2)nc1-c1cccs1)c1cccnc1 | 3.29 µM (active) |  |
| CCCCC[C@H]1CN(C2CCCCC2)C(=O)[C@@H]1CC(=O)NCc1ccc(OC)cc1 | inactive |  |
| Cc1ccccc1Nc1nnc(C)c(=O)[nH]1 | inactive |  |
| O=C(NNC(=O)c1ccc(-n2cncn2)c([N+](=O)[O-])c1)c1ccccc1 | inactive |  |
| O=C(CSc1nc2nccnc2c(=O)n1Cc1cccs1)Nc1ccccc1F | 10.4 µM (active) |  |
| CCN(C(=O)CN1C(=O)/C(=C/c2ccc(F)cc2)SC1=S)C1CCS(=O)(=O)C1 (stereo unspecified) | inactive |  |
| O=C(CCNC(=O)c1ccc(Br)cc1)Nc1cccc(S(=O)(=O)N2CCCCC2)c1 | inactive |  |
| CCc1ccc(C(=O)OCC(=O)Nc2cccc(S(=O)(=O)NC3=NCCCCC3)c2)cc1 | 10.4 µM (active) |  |
| CC1(C)O[C@@H]2[C@H](O1)[C@@H](CO)O[C@H]2n1c(N2CCCCC2)nc2c(N)ncnc21 | inactive |  |
| CCN1CCN(Cc2c(O)ccc3c(=O)c(-c4ccc(OC)c(OC)c4)c(C(F)(F)F)oc23)CC1 | 7.38 µM (active) |  |
| CCC(C)C(N=C1NS(=O)(=O)c2ccccc21)C(=O)N1CCC(C)CC1 (stereo unspecified) | inactive |  |
| CC1CCN(C(=O)c2ccc3c(=O)n4c(nc3c2)CCCCC4)CC1 | inactive |  |
| COc1cc(C(=O)NCc2nnc(SCC(=O)c3ccc(Cl)cc3)o2)cc(OC)c1OC | inactive |  |
| COc1ccc(C(CNC(=O)COc2ccccc2OC)N2CCCCC2)cc1 (stereo unspecified) | inactive |  |
| ClC(Cl)(Cl)c1ccccc1 | inactive |  |
| COc1ccccc1N1CCN(C(=O)c2ccc(NC3=NC4CS(=O)(=O)CC4S3)cc2)CC1 (stereo unspecified) | inactive |  |

| Structure (SMILES) | Potency | activity change, negative = inhibition |
| --- | --- | --- |
| Cc1noc(C)c1CSCC(=O)Nc1ccc(Br)cc1Cl | inactive |  |
| N#Cc1ccc(C(c2ccc(C#N)cc2)n2cncn2)cc1 | inactive |  |
| Cc1nc2ccccn2c(=O)c1NC(=O)c1cccs1 | inactive |  |
| CCN1CCCC1CNC(=O)c1cc2cc(OC)c(OC)cc2[nH]1 (stereo unspecified) | inactive |  |
| O=C(NCc1ccc2c(c1)OCO2)C1CCCN(S(=O)(=O)c2cccs2)C1 (stereo unspecified) | 9.28 µM (active) |  |
| CNC(=O)NC(=O)C(C)N1CCN(C/C=C/c2ccccc2)CC1 (stereo unspecified) | inactive |  |
| O=C(Nc1cccc(Cl)c1)c1cc(S(=O)(=O)N2CCCCC2)c[nH]1 | inactive |  |
| Cc1cc(C)cc(OCC(=O)NCc2cc(C)nc3ccccc23)c1 | inactive |  |
| COc1cccc(-c2noc(C3CCCN(C(=O)c4ccc(F)cc4)C3)n2)c1 (stereo unspecified) | inactive |  |
| COc1ccc(Cl)cc1NC(=O)CNc1ccccc1F | inactive |  |
| Cc1cccc(C)c1NC(=O)CSc1nc2c([nH]1)c(=O)n(C)c(=O)n2C | inactive |  |
| CCc1noc(C)c1C(=O)Nc1nc(-c2ccccc2)cs1 | inactive |  |
| CC(C)C(c1nnnn1C1CCCC1)N1CCN(c2ccccc2F)CC1 (stereo unspecified) | inactive |  |
| CCc1nccn1CCC(=O)N1CCCC(N2CCN(c3ccccc3F)CC2)C1 (stereo unspecified) | inactive |  |
| Cc1ccc2[nH]c(=O)c(CN(C)S(=O)(=O)c3cccc4nonc34)cc2c1 | inactive |  |
| COc1ccc(CCNC(=O)c2ccc3c(c2)NC(=O)C(N2CCOCC2)S3)cc1OC (stereo unspecified) | inactive |  |
| CSc1ccc(C(=O)C2CCCN(Cc3ccn[nH]3)C2)cc1 (stereo unspecified) | inactive |  |
| CCCCC(=O)Nc1nnc(S(=O)(=O)N(C)Cc2ccco2)s1 | inactive |  |
| CC(=O)C1=C(C)NC(C)=C(C(C)=O)C1c1cn(-c2ccccc2)nc1-c1cccs1 | 14.7 µM (active) |  |
| CCn1cc(/C=C(\NC(=O)c2ccc(C)cc2)C(=O)NCCN2CCOCC2)c2ccccc21 | inactive |  |
| CC(C)NC(=O)N1CCN(c2ccncc2S(=O)(=O)N2CCCCC2)CC1 | inactive |  |
| O=C(CN(C(=O)CNC(=O)c1cccs1)c1cccc(F)c1)NC1CCCCC1 | inactive |  |
| CC(Sc1nnc(CNC(=O)c2ccccc2F)n1C)C(=O)Nc1nccs1 (stereo unspecified) | inactive |  |
| Cc1cc(C)nc(S/C=C/C(=O)c2ccccc2)n1 | inactive |  |
| Cc1ccc(S(=O)(=O)NCC(=O)N(CC(=O)NCC2CCCO2)c2cccc(F)c2)cc1 (stereo unspecified) | inactive |  |
| N#Cc1ccc(C2N=C(c3ccccc3)NO2)cc1 (stereo unspecified) | inactive |  |

| Structure (SMILES) | Potency | activity change, negative = inhibition |
| --- | --- | --- |
| Cc1cc(C(F)F)nn1CC(=O)NC1CCCCCC1 | inactive |  |
| CC(=O)c1c(C)oc2ccc(NS(=O)(=O)c3ccccc3)cc12 | inactive |  |
| CSc1ccc(-c2c(C#N)c(N)nc3c2c(C)nn3-c2ccccc2)cc1 | 1.47 µM (active) |  |
| N#CCc1ccc(NC(=O)c2ccccc2C(=O)Nc2ccc(CC#N)cc2)cc1 | inactive |  |
| O=C(NCc1cccs1)C1CCN(S(=O)(=O)c2ccc(Cl)cc2)CC1 | 1.85 µM (active) |  |
| O=C(CN1CCN(c2cccc(Cl)c2)CC1)Nc1ccc(S(=O)(=O)N2CCOCC2)cc1 | 10.4 µM (active) |  |
| CCOC(=O)c1sc2nc(SC)nc(-c3ccccc3)c2c1N | inactive |  |
| CCN(CC)c1ccc2cc(C(N)=O)/c(=N\NC(=O)c3ccncc3)oc2c1 | inactive |  |
| O=C(Nc1c2c(nn1-c1ccccc1)CS(=O)(=O)C2)C1CCCC1 | inactive |  |
| C[C@@H](NC(=O)[C@@H]1Cc2ccccc2CN1)C(=O)NC1CCCC1 | inactive |  |
| O=C(c1cc(COc2ccc(F)c(F)c2)on1)N1CCOCC1 | inactive |  |
| CCOC(=O)c1c(C)[nH]c2c1-c1ccccc1C(=O)C2=O | 1.47 µM (active) |  |
| COc1ccc(Cl)cc1C(=O)NCC#N | inactive |  |
| COc1cc(Cl)c(C)cc1NC(=O)CN1CCCCCC1 | inactive |  |
| CCc1ccc(S(=O)(=O)N/N=C\c2ccc([N+](=O)[O-])o2)cc1 | inactive |  |
| COc1ccccc1NC(=O)CSc1nnc(C)n1CC1CCCO1 (stereo unspecified) | inactive |  |
| COc1cccc(/C=C2/SC(=S)N(CC(=O)NC3C=CS(=O)(=O)C3)C2=O)c1 (stereo unspecified) | inactive |  |
| CCN(CC(=O)N1CCCC1)S(=O)(=O)c1ccc(F)cc1 | inactive |  |
| COc1ccc(S(=O)(=O)N(C)CC(=O)NCCCN2CCOCC2)cc1Cl | inactive |  |
| CCc1cccc(NC(=S)N(CCN(C)C)C2CCN(C(C)C)CC2)c1 |  | -29.2% [at 0.00184 µM] |
| COc1ccc(C2CC(c3cccs3)=NN2C(=O)CSc2nnc(N)s2)cc1OC (stereo unspecified) | inactive |  |
| Cc1csc(NC(=O)C2CCN(S(=O)(=O)c3ccccc3)CC2)n1 | inactive |  |
| Cc1nc(N2CCN(c3ccccn3)CC2)c2c(C)c(C(=O)Nc3ccc(F)cc3)sc2n1 | 13.1 µM (active) |  |
| COc1cc(C(=S)N2CCOCC2)ccc1O | inactive |  |
| Cc1cc(=O)cc(C)n1-c1ccc(Cl)c(Cl)c1 | inactive |  |
| CCC(=O)Nc1ccc2c(c1)nc(CCN1CCN(c3ccccn3)CC1)n2C | inactive |  |

| Structure (SMILES) | Potency | activity change, negative = inhibition |
| --- | --- | --- |
| CC(=O)c1ccc(-n2nnnc2SCC(=O)N2CCN(C(=O)c3ccco3)CC2)cc1 | inactive |  |
| Cc1ccc(S(=O)(=O)N2CCCC(C(=O)N3CCN(C)CC3)C2)cc1 (stereo unspecified) | inactive |  |
| COc1ccc(CCN(C)C(=O)C2CCCN(Cc3ccc(OC)c(OC)c3)C2)cc1OC (stereo unspecified) | inactive |  |
| COc1ccc(CC(=O)NC2CCSc3ccccc32)cc1OC (stereo unspecified) | inactive |  |
| Cc1cc(Oc2ccc(Cl)cc2)nc(SCC(=O)c2ccccc2)n1 | inactive |  |
| Cc1ccc(C(=O)NC2CCN(C(=O)Nc3ccccc3Cl)CC2)cc1 | inactive |  |
| COc1ccccc1OCC(=O)Nc1c2c(nn1-c1ccc(F)cc1)CS(=O)(=O)C2 | 10.4 µM (active) |  |
| C=CCSc1ccc(S(=O)(=O)N2CCN(C)CC2)cn1 | inactive |  |
| CC1CCc2sc(C(=O)NCC(c3ccco3)N3CCCCC3)cc2C1 (stereo unspecified) | 7.38 µM (active) |  |
| Cc1cc(C)cc(N(CC(=O)NC2CCCC2)C(=O)CCC(=O)Nc2cc(C)on2)c1 | inactive |  |
| COc1cccc(C(=O)Nc2ccc(N3CCCC3)cc2)c1 | inactive |  |
| COc1ccccc1NC(=O)C(C)OC(=O)CC1CCCC1 (stereo unspecified) | inactive |  |
| O=S(=O)(c1cccc(Cn2nnc(-c3ccc(F)cc3)n2)c1)N1CCOCC1 | inactive |  |
| CCN(CC)S(=O)(=O)c1ccc(N2CC(C(=O)NCc3cccnc3)CC2=O)cc1 (stereo unspecified) | inactive |  |
| C/C(=N\NC(=O)c1ccccc1F)c1ccccn1 | inactive |  |
| O=C(OCc1nnc(-c2ccccc2)o1)c1cc(=O)[nH]c2ccccc12 | inactive |  |
| O=C(CSc1nnc(Nc2ccccc2F)s1)NC1CCCC1 | inactive |  |
| CN(CC(=O)Nc1ccc(OC(F)(F)F)cc1)C(=O)C1CCC1 | inactive |  |
| Cc1cccc(NC(=O)Nc2cccc(Oc3c(F)c(F)c(F)c(F)c3F)c2)c1 | 4.15 µM (active) |  |
| CC(C)c1ccc(NC2CCCN(C(=O)c3ccncc3)C2)cc1 (stereo unspecified) | 5.86 µM (active) |  |
| COc1cc(SC#N)ccc1N=Cc1c(C)[nH]n(-c2ccc(C)cc2)c1=O | 13.1 µM (active) |  |
| O=C(c1cc2ccccc2o1)N1CCN(c2cccc(C(F)(F)F)c2)CC1 | inactive |  |
| CCC(=O)NCCc1nc2ccccc2n1CC | inactive |  |
